# Results filed as inconclusive are left out. A structure can be active in one record and inactive in another. The source made the active and inactive calls. How the source made its calls, unless noted: active means hit-call score of the fitted dose curve at least 0.9, where 1 is the maximum; inactive means score below 0.9.
# Legend:
# [1] = CCTE_Shafer_MEA_dev_firing_rate_mean: CCTE's Neural Network Formation Assay for Mean Firing Rate, Shafer Lab (AID 2284031);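 on AC50: curve fitted for loss of firing so AC50 reflects decreased mean firing rate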
# In short: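 Steps: seed rat cortical cells (1.5 x 10^5/well) with laminin on PEI-coated MEA; dose day 0; record DIV 5/7/9/12, full media and compound exchange after DIV 5 and 9 recordings; compute well-mean firing rate AUC.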
# [2] = CCTE_Shafer_MEA_dev_per_burst_spike_percent: CCTE's Neural Network Formation Assay for Percent of Spikes in a Burst, Shafer Lab (AID 2284032);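 on AC50: fitted as a decrease in burst spike percentage below DMSO baseline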
# In short: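 Value is trapezoidal AUC over recordings on days 5, 7, 9 and 12 of the well-mean fraction of spikes falling in single-electrode bursts; rat cortical cultures exposed continuously from plating, treatment renewed DIV 5 and 9, fitted downward against DMSO.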
# [3] = CCTE_Shafer_MEA_dev_active_electrodes_number: CCTE's Neural Network Formation Assay for Number of Active Electrodes, Shafer Lab (AID 2284040; active means hit-call score of the fitted dose curve at least 0.9, where 1 is the maximum;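 on AC50: potency for loss of active electrodes versus DMSO so lower counts are hits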)
# In short: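 Counts electrodes per well firing at least 5 spikes/min, recorded on days 5, 7, 9 and 12 in rat cortical cultures dosed continuously from plating (treatment refreshed DIV 5, 9). Value is the area under the curve over recordings, fitted downward relative to DMSO.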
# [4] = biological target: Estrogen receptor (Homo sapiens) (UniProt P03372); assay: CCTE_Deisenroth_AIME_384WELL_LUC_Active: CCTE's 384-well Estrogen Receptor Transactivation Assay with AIME metabolic competence (ERTA luciferase; metabolism positive), Deisenroth Lab (AID 2284030; active means hit-call score of the fitted dose curve at least 0.9, where 1 is the maximum)
# Estrogen receptor (Homo sapiens), sequence (P03372 whole entry, looked up): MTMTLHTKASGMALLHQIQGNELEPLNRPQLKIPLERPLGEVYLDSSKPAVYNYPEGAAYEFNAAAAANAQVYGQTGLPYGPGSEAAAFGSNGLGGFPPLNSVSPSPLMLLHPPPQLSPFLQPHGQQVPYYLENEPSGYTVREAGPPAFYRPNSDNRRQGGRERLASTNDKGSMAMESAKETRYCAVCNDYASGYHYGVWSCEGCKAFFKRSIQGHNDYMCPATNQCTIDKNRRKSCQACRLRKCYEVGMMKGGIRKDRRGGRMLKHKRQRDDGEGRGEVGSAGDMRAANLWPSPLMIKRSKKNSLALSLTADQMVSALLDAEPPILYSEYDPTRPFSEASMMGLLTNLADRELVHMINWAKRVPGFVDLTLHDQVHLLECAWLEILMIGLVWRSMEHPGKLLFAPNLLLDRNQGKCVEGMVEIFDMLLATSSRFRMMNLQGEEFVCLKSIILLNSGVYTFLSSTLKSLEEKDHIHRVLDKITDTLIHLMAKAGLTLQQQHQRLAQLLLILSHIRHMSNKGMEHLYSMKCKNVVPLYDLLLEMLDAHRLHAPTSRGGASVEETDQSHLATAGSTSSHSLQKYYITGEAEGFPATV
# In short: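 AIME metabolism-positive mode: chemicals 0.002 - 200 uM, 2 h with alginate-bound PB/BNF-induced rat S9 → medium to VM7Luc4E2 ERTA, 24 h → luciferase. Positive fit vs 17beta-estradiol; n=4 typical.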
# [5] = biological target: Estrogen receptor (Homo sapiens) (UniProt P03372); assay: CCTE_Deisenroth_AIME_384WELL_LUC_Inactive: CCTE's 384-well Estrogen Receptor Transactivation Assay without AIME metabolic competence (ERTA luciferase; metabolism negative), Deisenroth Lab (AID 2284038; active means hit-call score of the fitted dose curve at least 0.9, where 1 is the maximum;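 further: VM7Luc4E2 breast cells given medium preincubated 2 h with S9-free microspheres; hits raise estrogen receptor luciferase signal so potencies reflect agonists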)
# In short: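 VM7Luc4E2 ER transactivation, luciferase bioluminescence after 24 h, using medium pre-incubated 2 h with S9-free alginate microspheres. Concentrations 0.002–200 uM; gain of signal fitted relative to 17beta-estradiol.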
# [6] = CCTE_Deisenroth_AIME_384WELL_CTox_Inactive: Cytotoxicity Assessment (CTOX) in CCTE's 384-well Estrogen Receptor Transactivation Assay without AIME metabolic competence (metabolism negative), Deisenroth Lab (AID 2284039; active means hit-call score of the fitted dose curve at least 0.9, where 1 is the maximum;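 further: cell viability via live-cell protease substrate cleaved to fluorescent probe; cells exposed 24 h to medium preincubated 2 h with alginate-water beads without S9; loss of fluorescence signal means loss of viability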)
# In short: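 Fluorescent protease-substrate viability readout after 24 h exposure of VM7Luc4E2 cells to conditioned medium. Chemicals (0.002–200 uM) first sat 2 h over alginate-water beads, no S9. Data fitted bidirectionally, loss of signal meaning viability loss.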
# [7] = biological target: Estrogen receptor (Homo sapiens) (UniProt P03372); assay: CCTE_Deisenroth_AIME_96WELL_LUC_Active: CCTE's 96-well Estrogen Receptor Transactivation Assay with AIME metabolic competence (ERTA luciferase; metabolism positive), Deisenroth Lab (AID 2284023; active means hit-call score of the fitted dose curve at least 0.9, where 1 is the maximum)
# In short: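 Metabolism-positive mode: induced rat hepatic S9 in alginate microspheres conditions test solutions (0.002 - 200 uM, 10 points) for 2 hours. VM7Luc4E2 ER luciferase reporter cells then exposed 24 h; positive-direction fit against 17beta-estradiol, n=4 typical.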
# [8] = biological target: Estrogen receptor (Homo sapiens) (UniProt P03372); assay: CCTE_Deisenroth_AIME_96WELL_LUC_Inactive: CCTE's 96-well Estrogen Receptor Transactivation Assay without AIME metabolic competence (ERTA luciferase; metabolism negative), Deisenroth Lab (AID 2284025; active means hit-call score of the fitted dose curve at least 0.9, where 1 is the maximum)
# In short: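 Metabolism-negative arm: chemicals (0.002–200 uM, 10 points) incubated 2 h with alginate-water microspheres, then medium moved onto VM7Luc4E2 cells for 24 h luciferase read-out. Positive direction vs 17beta-estradiol; n≥4 experiments.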
# [9] = CCTE_Deisenroth_AIME_384WELL_CTox_Active: Cytotoxicity Assessment (CTOX) in CCTE's 384-well Estrogen Receptor Transactivation Assay with AIME metabolic competence (metabolism positive), Deisenroth Lab (AID 2284037; active means hit-call score of the fitted dose curve at least 0.9, where 1 is the maximum;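 further: chemicals first conditioned 2 h by alginate-bound induced rat liver S9 before cells; activity means signal loss indicating cell death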)
# In short: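 Chemicals pre-incubated 2 hours with alginate-immobilised phenobarbital/beta-naphthoflavone-induced male Sprague Dawley rat liver S9, then conditioned medium applied 24 hour to VM7Luc4E2 cells. Viability by fluorogenic protease substrate; 10-point series 0.002 - 200 uM.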
# [10] = CCTE_Shafer_MEA_acute_per_burst_spike_number_mean: CCTE's Neural Acute Assay for Average Number of Spikes Per Burst, Shafer Lab (AID 2284015);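 further: hits are decreases in mean spikes per burst versus baseline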
# In short: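 Percent change in mean spikes per single-electrode burst is compared between a 40 min baseline and a 40 min recording with compound (0.03-40 uM). Cultures were rat cortical neurons on MEA plates at DIV 13 or 15, recorded at 37 C, with DMSO as the negative control.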
# [11] = CCTE_Shafer_MEA_acute_interburst_interval_mean: CCTE's Neural Acute Assay for Mean Interburst Interval, Shafer Lab (AID 2284016);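 further: percent change of mean interburst interval versus each well's own pre-dose baseline; curves fitted for decrease in interburst interval relative to DMSO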
# In short: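 Percent change in mean single-electrode interburst interval was calculated per well from 40 min recordings before and after compound (0.03-40 uM). Recordings were made at 37 C on rat cortical cultures at DIV 13 or 15, with spikes detected at 8x rms threshold.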
# [12] = CCTE_Shafer_MEA_acute_burst_percentage_mean: CCTE's Neural Acute Assay for Percentage of Spikes in a Burst, Shafer Lab (AID 2284017)
# In short: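 Well-level mean burst percentage from a 40-min recording after compound (0.03-40 uM) expressed as percent change from a 40-min baseline at 37C. Cultures: primary rat cortical neurons on MEA, dosed on DIV 13 or 15; fitted downward relative to DMSO.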
# [13] = CCTE_Shafer_MEA_acute_burst_percentage_std: CCTE's Neural Acute Assay for Standard Deviation of Burst Percentage, Shafer Lab (AID 2284018);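 further: fitted in the negative direction so actives lower burst percentage SD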
# In short: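 Rat primary cortical neurons on 48-well MEAs, DIV 13 or 15, 37 C. 40-min baseline then 40-min recording with compound (0.03-40 uM); well-level SD of per-electrode burst spike percentage, expressed as percent change from baseline.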
# [14] = CCTE_Shafer_MEA_acute_per_network_burst_spike_number_mean: CCTE's Neural Acute Assay for Average Number of Spikes in a Network Burst, Shafer Lab (AID 2284019)
# In short: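 Rat cortical cultures, DIV 13/15; spike threshold 8x rms noise, 300-5000 Hz band-pass, 12.5 kHz sampling; wells need >/= 10 active electrodes. Compound 0.03-40 uM, 40 min, 37 C; % change vs own baseline, DMSO negative control.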
# [15] = CCTE_Shafer_MEA_acute_per_network_burst_spike_number_std: CCTE's Neural Acute Assay for Standard Deviation of Number of Spikes in a Network Burst, Shafer Lab (AID 2284020);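 further: fitted for decrease in spike-number SD versus DMSO so actives lower it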
# In short: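 Rat cortical cultures, DIV 13/15, 37 C; 20-min stabilisation, 40-min baseline, compound 0.03-40 uM, 40-min re-record. Spikes detected at 8x rms noise (300-5000 Hz band-pass). Readout: % change from baseline in per-burst spike-number SD.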
# [16] = CCTE_Shafer_MEA_acute_per_network_burst_electrodes_number_mean: CCTE's Neural Acute Assay for Mean Number of Electrodes in a Network Burst, Shafer Lab (AID 2284021);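 further: curves fitted for decreases only so hits reduce electrodes per burst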
# In short: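 Primary rat cortical networks, mwMEA, 37 C. 20 min stabilization, 40 min baseline, compound 0.03-40 uM, 40 min re-record. Wells need >=10 active electrodes; percent change per well, negative fitting direction.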
# [17] = CCTE_Shafer_MEA_acute_network_burst_percentage: CCTE's Neural Acute Assay for Percentage of Network Bursts, Shafer Lab (AID 2284022);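 further: curves fitted for loss so actives lower network burst percentage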
# In short: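 Readout is the fraction of spikes falling in network bursts, expressed as per-well percent change from a 40-min pre-exposure baseline. Primary rat cortical neurons on MEA were exposed to 0.03-40 uM compound on DIV 13 or 15 and recorded for 40 min at 37 C.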
# [18] = CCTE_Shafer_MEA_acute_cross_correlation_area: CCTE's Neural Acute Assay for Area of Cross Correlation, Shafer Lab (AID 2284024);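 further: area under pooled inter-electrode spike cross-correlation near zero lag as percent change from own baseline; curves fitted for loss of cross-correlation area so actives lower synchrony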
# In short: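 Plates equilibrated 20 min at 37 C, then 40 min baseline was recorded, compound was added (0.03-40 uM), and a further 40 min was recorded. Wells needed ≥10 active electrodes (≥5 spikes/min) on exposure day.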
# [19] = CCTE_Shafer_MEA_acute_cross_correlation_HWHM: CCTE's Neural Acute Assay for Cross Correlation at Half Width at Half Maximum, Shafer Lab (AID 2284026);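 further: spontaneous network firing of rat primary cortical neurons on multiwell microelectrode arrays; percent change per well from pre-dose baseline in spike cross-correlogram half width; hits are a decrease in cross-correlogram half width relative to DMSO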
# In short: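 Rat cortical neuron cultures on microelectrode arrays were equilibrated 20 min at 37 C, recorded 40 min at baseline, then 40 min after compound addition (0.03-40 uM, ≥3 wells). Spikes were detected at 8x rms noise after 300-5000 Hz band-pass filtering.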
# [20] = CCTE_Shafer_MEA_acute_synchrony_index: CCTE's Neural Acute Assay for Synchrony, Shafer Lab (AID 2284027);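 further: network synchrony index of spontaneous spiking in primary rat cortical neurons on MEAs; fitted for loss of signal so actives lower synchrony relative to DMSO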
# In short: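 Plates equilibrated 20 min at 37 C, baseline recorded 40 min, compound (0.03-40 uM) added, then 40 min more recorded. Cells: primary rat cortical neurons, DIV 13 or 15. Per-well synchrony index change analysed in negative direction against DMSO.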
structure (smiles),measurement,setting,value
N=C(N)C(F)(F)C(F)(F)C(F)(F)C(F)(F)C(F)(F)C(F)(F)C(F)(F)F,outcome,[1],inactive
same,outcome,[2],inactive
same,outcome,[3],inactive
C(=C(c1ccccc1)c1ccccc1)c1ccccc1,AC50,[4],4.42 µM (active)
same,AC50,[5],9.48 µM (active)
same,outcome,[6],inactive
C#C[C@]1(O)CC[C@H]2[C@@H]3CCc4cc(OC)ccc4[C@H]3CC[C@@]21C,AC50,[7],0.0001 µM (active)
same,AC50,[8],0.000372 µM (active)
CC/C=C\CCOC(C)=O,outcome,[4],inactive
same,outcome,[9],inactive
same,outcome,[6],inactive
OCC(F)(F)C(F)(F)C(F)(F)C(F)F,outcome,[1],inactive
same,outcome,[2],inactive
same,outcome,[3],inactive
O=C(O)C=C(C(F)(F)F)C(F)(F)F,outcome,[1],inactive
same,outcome,[2],inactive
same,outcome,[3],inactive
CCCCC(CC)COP(=O)(O)OCC(CC)CCCC (stereo not drawn),outcome,[10],inactive
same,outcome,[11],inactive
same,outcome,[12],inactive
same,outcome,[13],inactive
same,outcome,[14],inactive
same,outcome,[15],inactive
same,outcome,[16],inactive
same,outcome,[17],inactive
same,AC50,[18],0.00823 µM (active)
same,outcome,[19],inactive
same,outcome,[20],inactive
FC(F)(F)C(F)(F)C(F)(F)C(F)(F)C(F)(F)CCI,outcome,[1],inactive
same,AC50,[2],22.2 µM (active)
same,AC50,[3],15 µM (active)
O=P(O)(O)OCCC(F)(F)C(F)(F)C(F)(F)C(F)(F)C(F)(F)C(F)(F)F,outcome,[1],inactive
same,outcome,[2],inactive
same,outcome,[3],inactive
OCC(F)(F)C(F)(F)C(F)(F)F,outcome,[1],inactive
same,outcome,[2],inactive
same,outcome,[3],inactive
O=C(O)C(F)(F)C(F)(F)C(F)(F)C(F)(F)C(F)(F)C(F)(F)C(F)(F)C(F)(F)C(F)(F)C(F)F,outcome,[1],inactive
same,outcome,[2],inactive
CCCCCCOC(=O)c1ccccc1O,outcome,[10],inactive
same,outcome,[11],inactive
same,outcome,[12],inactive
same,outcome,[13],inactive
same,outcome,[14],inactive
same,outcome,[15],inactive
same,outcome,[16],inactive
same,outcome,[17],inactive
same,outcome,[18],inactive
same,outcome,[19],inactive
same,outcome,[20],inactive
CNC(=S)NC,outcome,[4],inactive
same,outcome,[5],inactive
same,outcome,[6],inactive
C=CC(=O)OCC(F)(F)C(F)(F)C(F)(F)C(F)(F)COC(=O)C=C,AC50,[1],4.34 µM (active)
same,AC50,[2],4.76 µM (active)
same,AC50,[3],4.2 µM (active)
OC[C@@H](O)[C@@H](O)[C@H](O)[C@@H](O)CO,outcome,[1],inactive
same,outcome,[2],inactive
same,outcome,[3],inactive
NC(=O)C(F)(F)C(F)(F)C(F)(F)C(F)(F)F,outcome,[1],inactive
same,outcome,[2],inactive
COC(=O)CCC(F)(F)C(F)(F)C(F)(F)C(F)(F)F,outcome,[1],inactive
same,outcome,[2],inactive
CCN(Cc1cccc(S(=O)(=O)O)c1)c1ccc(C(=C2C=CC(=[N+](CC)Cc3cccc(S(=O)(=O)O)c3)C=C2)c2ccc(O)cc2S(=O)(=O)[O-])cc1,AC50,[9],124 µM (active)
same,AC50,[6],100 µM (active)
O=C(O)C(F)(F)C(F)(F)C(F)(F)F,outcome,[1],inactive
same,outcome,[2],inactive
same,outcome,[3],inactive
OCCCC(F)(F)C(F)(F)C(F)(F)F,outcome,[1],inactive
same,outcome,[2],inactive
same,outcome,[3],inactive
FC(F)(F)C(F)(F)CNCC(F)(F)C(F)(F)F,outcome,[1],inactive
same,outcome,[2],inactive
same,outcome,[3],inactive
CC(C)(C)C(=O)CC(=O)C(F)(F)C(F)(F)C(F)(F)F,outcome,[1],inactive
same,AC50,[2],23.5 µM (active)
same,AC50,[3],25.2 µM (active)
CC(CCl)OP(=O)(OC(C)CCl)OC(C)CCl (stereo not drawn),outcome,[1],inactive
same,outcome,[2],inactive
same,AC50,[3],50 µM (active)
same,outcome,[3],inactive
O=C(O)C(F)(F)C(F)(F)C(F)(F)C(F)(F)C(F)(F)C(F)(F)C(F)(F)C(F)(F)Cl,outcome,[1],inactive
same,outcome,[2],inactive
same,outcome,[3],inactive
O=S(=O)(OCC(F)F)C(F)(F)F,outcome,[1],inactive
same,outcome,[2],inactive
same,outcome,[3],inactive
O=C(O)C(F)(F)C(F)(F)C(F)F,outcome,[1],inactive
same,outcome,[2],inactive
same,outcome,[3],inactive
Cc1ccc(S(=O)(=O)OCC(F)(F)C(F)(F)C(F)(F)C(F)(F)C(F)(F)C(F)F)cc1,outcome,[1],inactive
same,outcome,[2],inactive
O=S(=O)(OCCOC(F)(F)F)C(F)(F)F,outcome,[1],inactive
same,outcome,[2],inactive
same,outcome,[3],inactive
FC(F)(F)C(F)(F)C(F)(F)C(F)(F)C(F)(F)C(F)(F)CC1CO1 (stereo not drawn),outcome,[1],inactive
same,outcome,[2],inactive
OCC(F)(F)C(F)(F)C(F)(F)C(F)(F)C(F)(F)C(F)F,outcome,[1],inactive
same,outcome,[2],inactive
same,outcome,[3],inactive
CCCCCCC(C)OC(=O)CCCCC(=O)OC(C)CCCCCC (stereo not drawn),outcome,[4],inactive
same,outcome,[5],inactive
same,outcome,[6],inactive

# Source: PubChem BioAssay (EPA / NIEHS)
